Reference: the OligoGym collection

What follows are sequences tested against PRKX (assay: pooled miR-30 sensor sort-seq; sequence = guide strand). Settings: shRNA.
Work on TAATGAGGTCTTTTACATGGAA yielded a sensor-assay potency score (higher = more potent) of -0.747. Sequence TTCATGTTTCCTAATCGCCTTG has a sensor-assay potency score (higher = more potent) of -0.603. With TCGCCTTGTTCTGTCAACCACG the sensor-assay potency score (higher = more potent) was -0.962. In the case of TTCCTAATCGCCTTGTTCTGTC, the sensor-assay potency score (higher = more potent) was -0.396. TCATGTTTCCTAATCGCCTTGT showed a sensor-assay potency score (higher = more potent) of 0.781. Work on TTCTCTGGCTTCAAGTCCCTGT yielded a sensor-assay potency score (higher = more potent) of -0.5. TAGCTGAAGAGCTCGCCGCCCG showed a sensor-assay potency score (higher = more potent) of -0.771. TTGGAGTGCAGGTACTCGATGG was tested, and the sensor-assay potency score (higher = more potent) was -0.357. For TTTCCTAATCGCCTTGTTCTGT, the sensor-assay potency score (higher = more potent) was -0.676. For ATTGTGTACGTGTTGCTCCTGC, the sensor-assay potency score (higher = more potent) was 0.0637. Sequence TTAATGAGGTCTTTTACATGGA has a sensor-assay potency score (higher = more potent) of -0.298. In the case of TTGGCGAACCCAAAGTCCGTGA, the sensor-assay potency score (higher = more potent) was -0.61.

What follows are sequences tested against PRM2 in the same assay as above. Settings: shRNA.
For TGCCTGTACACCTCGTGCGAGC, the sensor-assay potency score (higher = more potent) was -1.54. Sequence TTCCTGGTTCTGCAGCCTCTGC has a sensor-assay potency score (higher = more potent) of -1.75. For TTTCTCTTAACTTCCAGCTGGG, the sensor-assay potency score (higher = more potent) was 0.205. In the case of TTGCCCATGCAACTGCTGCCTG, the sensor-assay potency score (higher = more potent) was -0.795. Sequence TTCTCTTAACTTCCAGCTGGGG has a sensor-assay potency score (higher = more potent) of -0.773. TTGCTCTTGCCCATGCAACTGC gave a sensor-assay potency score (higher = more potent) of -0.57. For TTGCGCCTTCTGCAGGAGCGAT, the sensor-assay potency score (higher = more potent) was -1.7. Work on TATAGTGAGACTGGCCATGGGT yielded a sensor-assay potency score (higher = more potent) of -0.496. TCGAGAGCAGTGTCTGCGCCTA showed a sensor-assay potency score (higher = more potent) of -0.978. TTTTTCTTAATTTCCAGCTGGG showed a sensor-assay potency score (higher = more potent) of 0.485. With TAGACCTCGACGTGCTCCGGGC the sensor-assay potency score (higher = more potent) was -1. Work on TTCGAGAGCAGTGTCTGCGCCT yielded a sensor-assay potency score (higher = more potent) of -0.241.
